Source: PubChem (National Center for Advancing Translational Sciences (NCATS))
In the library only some 9.4% were active in any assay of this set; here they are far more common.
NPC1 prom act – qHTS Assay for NPC1 Promoter Activators; Huh7 NPC1 promoter luciferase reporter, 24 h; Potency, µM (series often up to 9.22 µM), most hits filed as activators; 320,000 tested, 2.4% active; further: nearly all actives have a fitted effect of over 60% in size
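Compounds in DMSO were transferred onto Huh7 NPC1-luciferase reporter cells pre-incubated 2 h; after 24 h at 37 °C, Amplite reagent was dispensed and luminescence recorded 10 min later.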
Rab9 prom act – qHTS Assay for Rab9 Promoter Activators | Potency, µM (series often up to 9.22 µM), hits mostly activators | Huh7 Rab9 promoter-luciferase reporter, luminescence, 24 h | 320,000 tested, 2.8% active; further: nearly all actives have a fitted effect of over 60% in size
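Steps: seed 1500 Huh7 Rab9-luc cells per well, rest 2 h at 37 °C; add compound in DMSO; incubate 24 h; add luciferase reagent, 10 min ambient; read luminescence.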
ELG1 genotox – qHTS screen for small molecules that induce genotoxicity in human embryonic kidney (HEK293T) cells expressing luciferase-tagged ELG1. Potency, µM (top dose mostly 46 µM), hits mostly activators. HEK293T ELG1-luciferase reporter, luminescence, 16 h. AID 504466, 2011. 330,000 tested, 1.3% active; further: nearly all actives have a fitted effect of over 60% in size
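Cells (2,000/well) expressing the ELG1-luciferase fusion are dosed by pin tool and kept 16 hr at 37 °C, 5% CO2. Signal comes from ONE-Glo luciferase reagent after 30 min at room temperature.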
FLuc counter – qHTS profiling assay for firefly luciferase inhibitor/activator using purifed enzyme and Km concentrations of substrates (counterscreen for miR-21 project). Luciferin 4-monooxygenase (Photinus pyralis), P08659. purified FLuc, Km substrates, luminescence inhibition. Potency, µM (top dose mostly 57.5 µM), actives largely listed as inhibitors. 360,000 tested, 6.9% active. AID 588342, 2011; further: nearly all actives have a fitted effect of over 55% in size
Target sequence (P08659 whole entry, looked up): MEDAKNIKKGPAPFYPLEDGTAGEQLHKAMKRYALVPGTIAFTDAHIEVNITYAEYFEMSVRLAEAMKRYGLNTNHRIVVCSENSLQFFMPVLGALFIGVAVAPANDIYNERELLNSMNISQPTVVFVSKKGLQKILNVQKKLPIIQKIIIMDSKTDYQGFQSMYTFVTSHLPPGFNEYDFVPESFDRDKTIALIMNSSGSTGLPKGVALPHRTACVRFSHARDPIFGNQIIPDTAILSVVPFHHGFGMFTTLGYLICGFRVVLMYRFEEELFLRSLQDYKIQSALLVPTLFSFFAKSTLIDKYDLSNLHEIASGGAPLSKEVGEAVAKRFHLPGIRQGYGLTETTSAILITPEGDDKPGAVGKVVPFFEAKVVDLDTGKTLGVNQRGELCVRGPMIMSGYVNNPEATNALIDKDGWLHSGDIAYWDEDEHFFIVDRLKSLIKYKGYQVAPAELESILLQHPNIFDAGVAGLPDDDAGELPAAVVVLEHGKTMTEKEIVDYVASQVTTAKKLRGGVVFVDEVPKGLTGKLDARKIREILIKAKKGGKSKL
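Purified P. pyralis luciferase (10nM final) with 10uM D-luciferin and 10uM ATP (Km levels) in 50mM Tris acetate pH 7.5, 10mM Mg acetate, 0.01% Tween-20, 0.05% BSA; qHTS 6-point titration, ~60 µM downward; luminescence read.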
SMN2 splice enh – qHTS Assay for Enhancers of SMN2 Splice Variant Expression | Potency, µM (titrated, usually from 46.1 µM), actives largely listed as activators | HEK293 SMN2-luciferase splicing reporter, luminescence, 30-36 h | 210,000 tested, 2.8% active; further: nearly all actives have a fitted effect of over 55% in size
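HEK293 cells carry an SMN2 […]–luciferase reporter in which exon 7 inclusion puts luciferase in frame. Cells were plated 10-12 h before compound addition, then incubated 30-36 h at 37C. ONE-Glo luminescence was read; sodium butyrate at 4.5 mM final served as control.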
ELG1 DNA repair – qHTS screen for small molecules that inhibit ELG1-dependent DNA repair in human embryonic kidney (HEK293T) cells expressing luciferase-tagged ELG1 | 330,000 tested, 2.3% active | HEK293T ELG1-luciferase reporter, luminescence, 16 h; DNA damage induced by 5-fluorouridine | Potency, µM (series often up to 46.1 µM), most hits filed as inhibitors; further: nearly all actives have a fitted effect of over 55% in size
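Overnight (16 hr) co-exposure of 2,000 cells/well to 5-fluorouridine and compound at 37 °C preceded detection. Luciferase was quantified via ONE-Glo luminescence; loss of signal denotes inhibition.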
Numbers stand for hits; - = inactive; ? = inconclusive; . = not tested or not shown; [ ] = dose if it differs, or a comment. The call rests on the fitted dose curve; in most records, active means well fitted curve in the direction sought with a large enough effect; inconclusive means small, poorly fitted or top-dose-only effect, or another doubt; inactive means no such curve, though single readings can be large; an effect the other way counts as inactive or inconclusive.

SMILES	NPC1 prom act	Rab9 prom act	ELG1 genotox	FLuc counter	SMN2 splice enh	ELG1 DNA repair
CCOc1ccc(C(=O)Nc2ccc(C(F)(F)F)n(C)c2=O)cc1	-	-	-	-	-	?
COc1ccc(OCC(=O)OCc2cc(=O)n3nc(C4CC4)sc3n2)cc1	.	.	.	-	.	.
O=[N+]([O-])c1ccc(C2Oc3ccccc3C3CC(c4ccccc4)=NN32)s1 (centres undefined)	-	-	?	9.53µM	25.1µM	?
COc1ccc(Cl)cc1-n1nnc(-c2nc(-c3ccc4c(c3)OCO4)no2)c1C	.	.	.	-	.	.
O=[N+]([O-])c1ccc(Nc2ccc(F)cc2)cc1	-	-	-	-	.	-
Cn1c(=O)cc(OCCCC(=O)Nc2ccc(F)cc2)c2ccccc21	.	.	.	-	-	.
CCn1c(=O)c2cc(C(=O)N(C)c3cc(C)ccc3C)sc2c2ccccc21	.	.	.	-	-	.
COc1ccc(CN2CCc3c(c(=O)n4ncc(C(=O)N5CCN(c6ccccc6F)CC5)c4n3C)C2)cc1	.	.	.	-	.	.
COc1cccc(N2CCN(c3ncnc4c3[nH]c3ccccc34)CC2C)c1 (centres undefined)	-	-	-	-	-	4.6µM
CC(=O)c1ccc2c(c1)OCCOCCOCCOCCOCCO2	-	-	-	-	.	-
CC(C)(C)C(=O)Nc1ccc(NC(=O)c2ccco2)nc1	-	-	?	0.17µM	.	?
CCCCc1nc2c(c3c1C[C@H](C)OC3)CN(C(=O)N[C@H](C(=O)OC)C(C)C)CC2	.	.	.	.	-[9.22 µM]	.
O=C(/C=C/c1cccc(Br)c1)c1ccc2c(c1)OCO2	-	-	?	10.7µM	.	?
CC(C)c1ccc(S(=O)(=O)/N=C2\C=C(NS(=O)(=O)c3ccccc3)C(=O)c3ccccc32)cc1	-	-	-	19µM	.	?
CC1Cc2cc(S(=O)(=O)CCC(=O)Nc3ccc(F)cc3Cl)ccc2N1C(=O)C1CC1 (centres undefined)	.	.	.	-	.	.
Cc1ccc(C(=O)NNc2c3ccccc3nc3ccccc23)cc1	-	-	-	?	.	?
COc1cccc(-c2nc(CS(=O)(=O)CC(=O)NCCc3cc(OC)ccc3OC)c(C)o2)c1	-	-	-	-	.	21µM
COc1ccc(CCNc2oc(/C=C/c3ccc(OC)c(OC)c3)nc2C#N)cc1	.	.	.	-	-	.
COc1cccc(NC(=O)c2ccc3c(c2)N(C)CCS3)c1	1.3µM	3.5µM	?	2.7µM	.	?
Cc1ccc2c(c1)c(/C=C/c1cc[n+](C)cc1)c(C)n2C	-	-	-	-	.	?
COc1ccc(CCNC(=O)CCc2cn(Cc3ccccc3Cl)c3ccccc23)c(OC)c1	.	.	.	-	.	.
N#CC1=C(N)NC(SCC(=O)Nc2ccc(Br)cc2)=C(C#N)C12CCCCC2	-	-	-	-	-	23.1µM
O=C(CSc1nnc(NC(=O)c2c(F)cccc2F)s1)NC1CC1	-	-	-	-	.	?
Cc1noc(C)c1C(=O)N1CCC2(CCCN(C(=O)Nc3cccc(F)c3)C2)CC1	.	.	.	.	-	.
NC(=O)C1CCCN(C(=S)Nc2ccccc2)C1 (centres undefined)	-	-	-	-	-	-
SMILES	NPC1 prom act	Rab9 prom act	ELG1 genotox	FLuc counter	SMN2 splice enh	ELG1 DNA repair
Cc1cc(N)n2nc(-c3ccccc3)cc2n1	?	0.5µM	9.2µM	1.1µM	7.9µM	?
COc1ccc(S(=O)(=O)Nc2ccc(O)c3ccccc23)cc1	-	-	-	-	-	9.2µM
O=C(/C=C/c1ccc(OC(F)F)cc1)Nc1cccc(S(=O)(=O)N2CCOCC2)c1	-	-	-	4.8µM	.	23µM
O=C(NC1CC(=O)N(c2ccc(F)cc2)C1)c1cc2ccccc2o1 (centres undefined)	.	.	.	-	.	.
COc1cccc(C2CC(=O)Nc3c2c(=O)nc2c(C)cccn32)c1 (centres undefined)	.	.	.	-	-	.
O=C(CSc1nnc(-c2ccco2)o1)c1ccc[nH]1	?	2.2µM	?	?	18µM	?
COc1cccc(OC)c1C1=CC(=O)C[C@H](c2ccc3c(c2)OCO3)C1	-	-	-	-	.	9.2µM
O=S(=O)(O)O	.	.	.	.	-	.
COc1cccc2c1C(=O)c1ccc3ccccc3c1C2=O	-	?	12.6µM	1.9µM	15.8µM	?
Cc1nc2ccccc2n1CCc1nc2c3ccccc3nc(SCc3ccc(C#N)cc3)n2n1	.	.	.	-	.	.
O=C(Nc1nc2c(s1)CCCC2)c1ccc(N2C(=O)CCC2=O)cc1	?	?	?	19µM	.	?
COc1cccc(/C=C2\SC(=S)N(CCC(=O)N3CCCCC3)C2=O)c1	-	-	-	-	.	-
Cc1ccc(NC(=O)C(Cc2ccccc2)NS(=O)(=O)c2ccc3c(c2)oc(=O)n3C)cc1F (centres undefined)	.	.	.	-	-	.
CCOC(=O)Cc1csc(NC(=O)c2cc(=O)c3ccccc3o2)n1	-	-	-	16.9µM	-	-
COc1cc(/C=C/C(=O)Nc2cccc(S(=O)(=O)N3CCOCC3)c2)ccc1OCC#N	-	-	-	-	.	?
CN(C)c1nc2c(Br)c(Br)c(Br)c(Br)c2[nH]1	-	-	.	.	-	.
CCn1c(CCNC(=O)c2cccs2)nnc1SCC(=O)Nc1nc(-c2ccccc2)cs1	-	-	-	?	-	23µM
Clc1ccc(Nc2ccc(NCc3ccccc3)nn2)cc1	-	-	-	?	-	?
CC(/C=C1\SC(=S)N(CCC(=O)Nc2ccc(O)cc2)C1=O)=C\c1ccccc1	-	-	-	-	.	-
CN(C)S(=O)(=O)N1CCC(N2CCN(Cc3ccc(F)cc3)C(=O)C2=O)CC1	.	.	.	-	.	.
CCOC(=O)CN1N=C(/C=C/c2ccc(C)cc2)CCC1=O	-	-	-	?	-	?
CCOC(=O)C1=C(CSc2nc(CC)c(C)cc2C#N)OC(N)=C(C#N)C1c1ccccc1 (centres undefined)	-	-	-	-	-	-
COc1ccccc1NS(=O)(=O)c1cc(NC(=O)CCc2nc3ccccc3c(=O)[nH]2)ccc1C	-	-	-	-	.	13µM
O=C(/C=C/c1cccs1)NC(=S)NNC(=O)c1ccccc1O	-	-	-	?	-	?
O=C(c1cnn2c1NC(=C1CC1)C=C2C(F)F)N(C1CCCCC1)C1CCCCC1	.	.	.	-	.	.
CCCC1(c2ccccc2)NC(=O)N(CC(=O)c2[nH]c(C)c(C(=O)OCC)c2C)C1=O (centres undefined)	-	-	-	?	-	18.4µM
COc1ccc(/C=C2\Sc3ccc(C(=O)NC4CC4)cc3N(C)C2=O)cc1OC	-	-	-	-	.	12µM
Cc1cc2sc3ccccc3c(=O)c2c(C)c1O	-	-	-	8.49µM	.	?
COc1ccc(-n2c(=O)c3sc4ccccc4c3n(C)c2=O)cc1	.	.	.	-	-	.
Cc1ccc(O)c(N/C=C/C(=O)c2ccc(F)cc2)c1	-	-	20.6µM	2.39µM	.	?
